Measured values published in PubChem BioAssay AID624330 (Southern Research Specialized Biocontainment Screening …, 2012).
About 2,100 (0.62%) of roughly 340,000 compounds were called active.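 Rule for the calls: active = first-screen hits whose inhibition reached a set limit at any dose in the follow-up dose series; inconclusive = inhibition above the set first-screen limit but never retested; inactive = the rest.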 A selection follows. Measured potencies and affinities stand elsewhere. Square brackets hold non-standard residues; d marks the D form. Peptide text beside a SMILES is read from it. * marks the point of attachment. ξ: configuration not given here. Cbz = O=C(OCc1ccccc1)*; ξP = O=C(O)C1CCCN1

Target: Rac GTPase-activating protein 1 (Homo sapiens) (UniProt Q9H0H5)
Test: MgcRacGAP GTPase-activating activity inhibitors, confirmation, biochemical, ADP Hunter fluorescence, primary and confirmatory (AID 624330);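 note: fluorescence reports GDP produced by GAP-driven GTP hydrolysis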
Settings: MgcRacGAP-stimulated Rac1 GTP hydrolysis, at 30 µM, stronger effect = higher value, GST-tagged Rac1 F28L mutant substrate

Sequence of Rac GTPase-activating protein 1 (Homo sapiens) (Q9H0H5 whole entry, looked up): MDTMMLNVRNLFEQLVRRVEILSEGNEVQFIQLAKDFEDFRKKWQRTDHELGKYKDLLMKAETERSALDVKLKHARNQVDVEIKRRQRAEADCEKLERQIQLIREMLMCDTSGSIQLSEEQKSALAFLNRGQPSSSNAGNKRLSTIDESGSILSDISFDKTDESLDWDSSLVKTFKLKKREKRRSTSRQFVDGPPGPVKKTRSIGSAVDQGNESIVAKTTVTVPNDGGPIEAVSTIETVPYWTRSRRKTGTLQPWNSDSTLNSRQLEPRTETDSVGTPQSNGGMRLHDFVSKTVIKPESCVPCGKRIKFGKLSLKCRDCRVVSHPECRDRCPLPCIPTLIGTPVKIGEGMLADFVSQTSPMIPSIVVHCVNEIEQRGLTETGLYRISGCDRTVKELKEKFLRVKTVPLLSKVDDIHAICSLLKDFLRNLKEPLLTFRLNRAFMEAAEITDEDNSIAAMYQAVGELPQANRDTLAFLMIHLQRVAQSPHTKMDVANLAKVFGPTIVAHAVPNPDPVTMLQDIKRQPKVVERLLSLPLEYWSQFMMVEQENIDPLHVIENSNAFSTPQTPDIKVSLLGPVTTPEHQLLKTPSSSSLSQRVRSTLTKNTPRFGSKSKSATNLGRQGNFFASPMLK

inhibition, inactive:
CCOC(=O)C1=C(COC(=O)/C=C/c2cccc(Br)c2)NC(=O)NC1C (centres undefined) 2.35%, Cc1cccc(C)c1-n1nnnc1C1(Nc2ccccc2)CCCCC1 8.6%, CN(C(=O)c1ccc(NC(=O)Cc2cccc(NC(=O)C3CCCN(C(=O)C4CCCC4)C3)c2)cc1)C1CCCC1 (centres undefined) 8.78%, COc1ccc(NC2CCCN(C(=O)c3cccnc3)C2)cc1 (centres undefined) 26.2%, COc1cc(OC)cc(C(=O)NCC2CCCN(C(=O)c3csc(C(C)C)n3)C2)c1 (centres undefined) 8.24%, Cc1ccc(C(=O)N2CCCC(Nc3ccc(C(C)C)cc3)C2)cn1 (centres undefined) 7.62%, COc1ccc(OCC(=O)N2CCCC(Nc3ccc(C)c(C)c3)C2)cc1 (centres undefined) 14.3%, CC(=O)c1ccc(OCC(=O)N2CCCC(Nc3ccc(C)c(C)c3)C2)cc1 (centres undefined) 14.3%, CC(=O)c1ccc(C(=O)N2CCCC(Nc3ccc(C(C)C)cc3)C2)s1 (centres undefined) -45.7%, CC(=O)c1ccc(C(=O)N2CCCC(Nc3ccccc3)C2)s1 (centres undefined) 7.53%, COc1ccc(C(=O)N2CCCC(Nc3ccc(C(C)C)cc3)C2)c(OC)n1 (centres undefined) 2.96%, CC(C)(C)c1ccc(C(=O)NCCCN2CCN(CCCNC(=O)c3ccc(C(C)(C)C)cc3)CC2)cc1 0.51%, COC(=O)C1=C(O)C(C(=O)OC)C(c2ccc(C)cc2)C(C#N)(C#N)C1c1ccc(C)cc1 (centres undefined) 6.45%, COc1ccc(/C=C/C(=O)Nc2cc(C(F)(F)F)ccc2Cl)cc1 0.39%, CCOC(=O)C1=C(C)NC(C)=C(C(=O)OCC)C1c1cccc([N+](=O)[O-])c1 10.8%, O=C(c1cccc(N2CCCC2=O)c1)N1CCN(c2ccccc2)CC1 10.3%, COCCN(C(=O)Cc1coc2cc(C)c(C)cc12)c1c(N)n(Cc2ccccc2)c(=O)[nH]c1=O 0.31%, CCCC(C(=O)N(C)CC(=O)Nc1ccc(N2CCOCC2)cc1)c1ccccc1 (centres undefined) 7.2%, CCNC(=S)N(Cc1cc2c(C)ccc(C)c2[nH]c1=O)C1CCCC1 3.17%, Cc1nc(C(=O)N2CCCC(Nc3ccc(C)c(C)c3)C2)cs1 (centres undefined) 13.6%, COc1ccc(NC2CCCN(C(=O)c3ccc4[nH]c(C)c(C)c4c3)C2)cc1OC (centres undefined) 12.8%, COc1ccc(C(=O)N2CCCC(Nc3ccc(F)cc3)C2)c(OC)c1 (centres undefined) 5.24%, Cc1cc(C(=O)N2CCCC(Nc3ccccc3)C2)c2ccc(F)cc2n1 (centres undefined) 12.7%, COc1ccc(C(=O)N2CCCC(Nc3ccc(C)c(C)c3)C2)cc1 (centres undefined) 16.9%, COc1ccc(NC2CCCN(C(=O)CSc3ccncc3)C2)cc1 (centres undefined) 31.3%, COc1ccc(NC2CCCN(C(=O)C3(C)CCCCC3)C2)cc1OC (centres undefined) -45.5%, CSc1nc(C(=O)N2CCCC(Nc3ccc(C)c(C)c3)C2)cs1 (centres undefined) 13.4%, CC(CC(=O)Nc1ccc(S(=O)(=O)N2CCOCC2)cc1)c1ccccc1 (centres undefined) 3.54%, Cc1cc(Cl)ccc1NC(=S)N1CCN(C(=O)c2ccco2)CC1 5.96%, Cc1ccc(S(=O)(=O)NN=Cc2c(O)ccc3ccccc23)cc1 11.4%, O=C(NCCc1ccccc1)C1CCC(CNS(=O)(=O)c2ccc(F)cc2)CC1 (centres undefined) 6.44%, O=C(CSc1nnc(CNC(=O)c2ccco2)o1)Nc1ccc(F)cc1 -2.84%, Cc1ccc(N/C(CSC(N)=O)=N/S(=O)(=O)c2ccccc2)cc1 4.14%, Cc1cc(C=O)c(C)n1-c1cc(C(F)(F)F)ccc1N1CCOCC1 5.1%, CCn1nc(C)cc1C(=O)N1CCCC(Nc2ccc(C(C)C)cc2)C1 (centres undefined) 9.28%, CCn1nc(CC(C)C)cc1C(=O)N1CCCC(Nc2ccc(F)cc2)C1 (centres undefined) 1.25%, CCN(CC)c1ccc(S(=O)(=O)N2CCOCC2)cc1NC(=O)C1CC1 6.61%, Cc1ncc(S(=O)(=O)C(C)(C)C)c(N)n1 4.93%, O=C(COC(=O)/C=C/c1cccs1)NC(=O)Cc1ccccc1 9.86%, Nc1ccccc1SC/C=C/CSc1ccccc1N 17.8%, Nc1ccccc1SCc1ccccc1 3.68%, CC1(C)CC(=O)C2=C(C1)NC(=O)NC2c1ccc(Cl)cc1 (centres undefined) 9.51%, COc1ccc(NC(=O)C2CC(c3ccc(Cl)cc3)=NO2)cc1OC (centres undefined) -3.14%, COC(=O)C1CCN(C(=O)Cn2nnc(-c3ccccc3)n2)CC1 5.24%, CN(C)c1ccc(/C=C2\CCC/C(=C\c3ccccc3)C2=O)cc1 10.2%, CC(C)/C=C1\CC/C(=C\c2ccc(N(C)C)cc2)C1=O 6.52%, Cc1ccc(S(=O)(=O)N2CCCCC2)cc1NC(=O)CSc1nnc(C2CC2)n1N 4.18%, Cc1cc(C(=O)NCC(=O)OCC(=O)NCCc2ccccc2)ccc1[N+](=O)[O-] -1.11%, COc1ccc(F)cc1C(=O)C1CCCN(Cc2ccc3c(c2)OCCO3)C1 (centres undefined) 4.09%, CC(C)NC(=O)C1CCN(Cc2cccc(OCc3ccccc3)c2)CC1 6.52%, COc1ccc(-c2onc(C)c2-c2cnn(-c3ccccc3)c2)c(O)c1C 5.03%, COc1ccc(-c2n[nH]c(C)c2-c2cnn(-c3ccccc3)c2)c(O)c1C 6.48%, CC(C)(C)NC(=O)COc1coc(CN2CCN(Cc3ccccc3)CC2)cc1=O -6.74%, Cc1ccc(OCC(=O)Nc2ccc(N3CCCC3)cc2)cc1C 7%, Cc1ccc(S(=O)(=O)N2CCOCC2)cc1NC(=O)CN1CCN(C)CC1 4%, Cc1ccc(F)cc1NC(=O)CN1CCN(Cc2ccccc2)CC1 -0.43%, CCN(CC)c1ccc(S(=O)(=O)N2CCOCC2)cc1NC(=O)CN1CCc2ccccc2C1 6.44%, Cc1ccc(S(=O)(=O)N(C)C)cc1NC(=O)CN1CCN(Cc2ccccc2)CC1 1.33%, CCN(CC)c1ccc(S(=O)(=O)N2CCOCC2)cc1NC(=O)CSc1ccccc1 1.35%, Cc1ccc(S(=O)(=O)N(C)C)cc1NC(=O)CN1CCCC1 3.96%, Cc1ccc(OCCNC(=O)c2ccc(C)cc2)cc1 -0.09%, CCN1C(=O)C(NC(C)=O)c2cc(Br)ccc21 (centres undefined) 1.35%, CCOc1ccc(NC(=O)CN(C)C(=O)Cc2n[nH]c(=O)c3ccccc23)cc1OCC 3.38%, COc1ccccc1CN(C)C(=O)c1cccc(S(=O)(=O)N2CCCC2)c1 5.67%, Cc1cccc(C)c1Nc1n[nH]c(=S)s1 13.1%, Cc1cc(C)c(Nc2n[nH]c(=S)s2)cc1C 29.6%, COc1ccccc1N1C(=O)S/C(=C\c2cc(C)n(C)c2C)C1=O -0.75%, N#Cc1ccc[n+](CC(=O)c2ccc(NC(=O)c3ccccc3)cc2)c1 3.28%, c1cc2c3c(cccc3c1)NC1(CCC3(CC1)Nc1cccc4cccc(c14)N3)N2 29.5%, c1cc2c3c(cccc3c1)NC1(CCCC1)N2 -1.27%, COc1cc(OC)cc(N(C(=O)c2ccco2)C(C(=O)NC2CCCC2)c2ccc(N3CCOCC3)cc2)c1 (centres undefined) 3.31%, O=C(NC1CCCC1)C(c1ccncc1)N(C(=O)Cc1cccs1)c1ccc(F)cc1 (centres undefined) -2.61%, ON=C1c2ccccc2-c2ccccc21 4.05%, Nc1ccc2c(c1)C(=NO)c1ccccc1-2 14.6%, ON=C1c2ccccc2-c2ccc(F)cc21 -0.77%, ON=C1c2ccccc2-c2ccc(Br)cc21 0.43%, COCCCNc1nc2nonc2nc1NCCSC -2.05%, Cc1cc(SCc2ccc(Cl)c(Cl)c2)nc(=O)[nH]1 13.6%, CC(C)(C)C(=O)Nc1ccc(C(=O)N/N=C/C2CC3C=CC2C3)cc1 (centres undefined) 8.37%, COC(=O)CNC(=O)C1CCCN1C(=O)CNC(=O)OCc1ccccc1 (stereo not drawn) (Cbz-Gly-[ξP]-Gly-OMe) 7.71%, CC(C)C(C)NC(=O)CN1C(=O)NC2(CCc3ccccc3C2)C1=O (centres undefined) 2.87%, CCC(=O)c1ccc(OCc2ccc(C(=O)c3ccccc3)cc2)cc1 6.28%, COc1cccc(NC(=O)c2sc3nc4n(c(=O)c3c2C)CCC4)c1 -4.45%, O=C(CCC1CCCC1)Nc1cccn(Cc2ccccc2Br)c1=O 2.13%, CCOC(=O)c1sc(=S)n(Cc2ccccc2)c1C 8.11%, CCOC(=O)c1cc(C)n(Cc2ccccc2)c1C -2.73%, Cc1noc(C)c1COc1ccccc1C(=O)NNC(=O)c1ccccc1 11.8%, N#C/C(=N\Nc1cccc(F)c1)C(=N)N1CCCCCC1 15.4%, O=C1c2ccccc2NC(c2ccccc2)N1/N=C/c1ccccc1 (centres undefined) 12.7%, Cc1ccc(/C=N/N2C(=O)c3ccccc3NC2c2ccc(C)cc2)cc1 (centres undefined) 7.64%, COc1ccc(Cn2nnnc2C(c2ccccn2)N2CCN(c3cc(Cl)ccc3C)CC2)cc1 (centres undefined) 3.5%, CCOC(=O)c1[nH]c2ccccc2c1NC(=O)COC 4.84%, CCOC(=O)c1[nH]c2ccccc2c1N=CN(CC)CC 14.9%, CCCC(=O)Nc1c(C(=O)OCC)[nH]c2ccccc12 4.51%, CCCCNC(=O)Nc1c(C(=O)OCC)[nH]c2ccccc12 5.71%, CCOC(=O)c1[nH]c2ccccc2c1N=CN(C)C 27.9%, CCOC(=O)c1[nH]c2ccccc2c1NC(=O)C(C)(C)C 5.02%, CCOC(=O)c1[nH]c(C)c(C(=O)Nc2ccccc2C)c1C 6.7%, Cc1cccc(NC(=O)COC(=O)c2n[nH]c3ccccc23)c1C 4.6%
